Data on 6 compounds can be found in PubChem BioAssay (NCATS).

Inconclusive results are not listed. Activity calls are given as the source filed them. Unless noted, calls follow the shape of the dose curve; as a rule, active = well fitted curve in the direction sought with a large enough effect; inconclusive = small, poorly fitted or top-dose-only effect, or another doubt; inactive = no such curve, though single readings can be large; an effect the other way counts as inactive or inconclusive.

Assay [1] can be described thus: AP1 Signaling Pathway (AID 357; active = well fitted curve in either direction with a large enough effect, not every such curve was filed as active;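 also: ME-180 reporter cells stimulated with EGF at its EC50 level; % is scaled to controls: 0 for no effect and ±100 for the full control effect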). The following applies: ME-180 AP-1-bla reporter, EGF-induced, beta-lactamase ratio, 5 h; at 7.69 µM (top of the series) unless noted. Put shortly: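 AP-1-bla ME-180 cells, Opti-MEM + 0.5% dialyzed FBS, plated overnight 37 °C. Cpd titration + EC50 EGF, 5 h 37 °C. CCF4 2.5 h RT; ex 405, em 460/530 ratio → %activity, AC50.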
Assay [2] has as its target Cytochrome P450 1A2 (Homo sapiens) (UniProt P05177). The assay can be described thus: p450-cyp1a2 (AID 410; calls by dose curve;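 also: -100% = full effect of reference inhibitor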). Put shortly: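 Read-out is luminescence from luciferin produced by CYP1A2 demethylation of Luciferin-ME (100uM, at Km). Detection reagent stopped the 60 min NADPH-dependent reaction; signals were normalized to 57 uM furafylline.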
The nature of assay [3]: NFAT Signaling Pathway (AID 444; active = well fitted curve in either direction with a large enough effect, not every such curve was filed as active;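 also: carbachol stimulus at about its EC50 of 1 µM final; % is scaled to controls: 0 for no effect and ±100 for the full control effect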). To be noted: Jurkat NFAT-bla M1, carbachol, beta-lactamase ratio, 5 h; at 7.69 µM (top of the series) unless noted. A digest of the protocol: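 Read-out: CCF4 FRET ratio (460 nm/530 nm) after 1 h RT dye loading, used for %activity and AC50 from titration series. Cells: Jurkat NFAT-β-lactamase/M1 line, treated with compound plus 1 uM carbachol for 5 h, 37 °C.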

Assay [4] in a line: Stat Signaling Pathway (AID 446; active = well fitted curve in either direction with a large enough effect, not every such curve was filed as active;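 also: ME-180 cervical cancer cells given 40 pM IL-6 alongside compound; SIE-controlled beta-lactamase reporter measured as 460/530 nm FRET emission ratio; % is scaled to controls: 0 for no effect and ±100 for the full control effect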). To be noted: ME-180 SIE beta-lactamase reporter, IL-6 stimulated, 5 h; at 7.69 µM (top of the series) unless noted. A digest of the protocol: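 Overnight-plated ME-180 cells bearing a STAT Inducible Element beta-lactamase reporter; 5 h co-exposure to compound and 40 pM IL-6; values normalized to 300 pM IL-6 and 125 nM JAK inhibitor controls.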

Assay [5] deals with Glucocorticoid receptor (Homo sapiens) (UniProt P04150). The experiment in a line: GR-GFP Redistribution (AID 450;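 active = compounds whose dose series gives a full or clear partial fitted curve of increased nuclear translocation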; also: potency is read from the fitted curve at half-maximal effect). To be noted: U2OS GR-GFP nuclear translocation, laser cytometry, 2 h.
Glucocorticoid receptor (Homo sapiens), sequence (P04150 whole entry, looked up, the tested form may be a part): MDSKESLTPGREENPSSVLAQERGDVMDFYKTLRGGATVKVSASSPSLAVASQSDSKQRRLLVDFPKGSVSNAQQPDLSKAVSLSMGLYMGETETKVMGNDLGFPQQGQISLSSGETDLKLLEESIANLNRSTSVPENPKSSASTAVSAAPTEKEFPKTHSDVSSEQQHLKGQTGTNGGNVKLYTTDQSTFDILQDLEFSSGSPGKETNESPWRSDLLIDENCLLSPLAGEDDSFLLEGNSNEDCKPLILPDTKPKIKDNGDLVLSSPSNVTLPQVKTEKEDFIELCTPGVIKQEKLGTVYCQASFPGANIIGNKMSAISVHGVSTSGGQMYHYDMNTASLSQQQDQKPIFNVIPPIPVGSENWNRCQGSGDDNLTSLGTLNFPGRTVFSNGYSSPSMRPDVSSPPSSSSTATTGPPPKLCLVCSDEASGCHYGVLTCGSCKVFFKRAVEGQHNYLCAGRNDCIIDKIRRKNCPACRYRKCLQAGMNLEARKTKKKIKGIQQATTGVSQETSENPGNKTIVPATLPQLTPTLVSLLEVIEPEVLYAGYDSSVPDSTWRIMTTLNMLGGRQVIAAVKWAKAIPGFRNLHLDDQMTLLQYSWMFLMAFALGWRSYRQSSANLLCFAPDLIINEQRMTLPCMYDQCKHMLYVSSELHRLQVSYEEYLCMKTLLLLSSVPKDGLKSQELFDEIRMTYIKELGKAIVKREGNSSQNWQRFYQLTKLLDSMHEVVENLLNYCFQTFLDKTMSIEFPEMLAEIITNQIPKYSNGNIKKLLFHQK
For assay [6] the target is unchanged. The experiment in a line: GR-EFC Redistribution (AID 451; calls by dose curve; also: potency is read from the fitted curve at half-maximal effect). To be noted: CHO-K1 GR-EFC translocation, beta-gal luminescence, 2 h. A digest of the protocol: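 Translocation of GR-ED fusion to nuclear EA restores b-gal, read by luminescence after 1 h room-temperature detection. Engineered CHO-K1 biosensor cells, 1,000/well, exposed 2 h at 37 C to titrations up to 46 uM final.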

In assay [7] the target is Mitogen-activated protein kinase 10 (Mus musculus) (UniProt Q61831). The assay can be described thus: JNK3 AlphaScreen Assay (AID 530; active = well fitted curve in either direction with a large enough effect, not every such curve was filed as active;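 also: kinase came from lysate of stimulated human HepG2 cells; signal reports phosphorylation of biotinylated GST-cJun 1-79 at Ser73 with 10 µM ATP; % is scaled to controls: 0 for no effect and ±100 for the full control effect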). A digest of the protocol:
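Kinase buffer: 20 mM Tris-HCl pH 7.6, 10 mM MgCl2, 1 mM DTT, 0.1 mM Na3VO4, 0.01% Tween-20; ATP 10 uM. Substrate biotin-GST-cJun(1-79), enzyme from activated HepG2 lysates. Detection by Ser73 phospho-antibody AlphaScreen.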
On the technique in general: Bead proximity is the source of the signal in Alpha formats.

Assay [8] concerns the target 3',5'-cyclic-AMP phosphodiesterase 4B (Homo sapiens) (UniProt Q07343). The experiment in a line: qHTS Assay for Inhibitors of PDE-IV (AID 607; active = well fitted activation curve with a large enough effect in the main read-out, with a control signal flat, not every such curve was filed as active; also: % of control where 0% means no effect). Put shortly:
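Live HEK293 cells with a modified cyclic nucleotide-gated (CNG) channel report intracellular cAMP via membrane-potential dye fluorescence (ex 535/em 590 nm). Endogenous PDE-IV was targeted. Compounds were tested at up to 22.9 uM final; RO 20-1724 100 uM served as control.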
(Quantitative high-throughput screening tests each substance at several concentrations.)

In assay [9] the target is Guanine nucleotide-binding protein G(i) subunit alpha-1 (Homo sapiens) (UniProt P63096). The experiment in a line: qHTS Assay for Inhibitors of RGS12 GoLoco Motif Activity (Green Fluorophore) (AID 879).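 Also: 0% = labeled peptide with Gαi1 and full inhibition = labeled peptide alone without protein; negative values mean loss of peptide binding seen as reduced polarization.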 A digest of the protocol:
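A drop in FITC polarization marked displacement of the FITC-tagged RGS12 GoLoco peptide (10 nM) from Gαi1 (50 nM). Compounds were incubated 10 min at room temperature in Tris pH 7.5 buffer containing 150 mM NaCl, 0.1 mM GDP and 0.05% NP40; unlabeled peptide titration served as control.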

Assay [10] in a line: qHTS Assay for Identification of Small Molecule Agonists for Thrombopoietin (TPO) Signaling Pathway (AID 917). Also: % is scaled to controls: 0 for no effect and ±100 for the full control effect. A digest of the protocol:
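Stimulation at the TPO EC50 (26 pM final) was used to detect activators. Ba/F3 mouse cells bearing human TPO receptor and a luciferase reporter under the Glycoprotein IIb promoter were exposed to compounds for 24 hrs at 37 C.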

Assay [11] addresses Muscarinic acetylcholine receptor M1 (Rattus norvegicus) (UniProt P08482). The experiment in a line: qHTS Assay for Antagonists of Acetylcholine Muscarinic M1 Receptor: Measurement of IP-One Response (AID 944). Also: nearly all actives have a fitted effect of over 75% in size. A digest of the protocol: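 Antagonism was measured as loss of carbachol-driven (EC80) IP1 accumulation in CHO cells carrying rat M1, using a homogeneous IP-One TR-FRET kit read at 620 and 665 nm.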

Assay [12] addresses Pyruvate kinase (Leishmania mexicana) (UniProt Q27686). The experiment in a line: qHTS Validation Assay for Inhibitors of Leishmania Mexicana Pyruvate Kinase (AID 945).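 Also: 0% = DMSO only neutral control wells.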 Put shortly:
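Compounds are tested as eight-point concentration series. Reactions contain 0.2 nM LmPYK E451W, 0.5 mM PEP, 0.1 mM ADP, 7 mM MgCl2 and 50 mM KCl at pH 7.2, run 1 h at room temperature, then read by PKLight luminescence.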

Assay [13] concerns the target Pyruvate kinase PKM (Homo sapiens) (UniProt P14618). The assay can be described thus: qHTS Assay for Activators of Human Muscle Pyruvate Kinase (AID 954; active = well fitted curve in the direction sought with a large enough effect, not every such curve was filed as active;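 also: 0% = uninhibited enzyme and -100% = no enzyme or full thiadiazolimine inhibition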). A digest of the protocol: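 Screening used highly purified human pyruvate kinase M2 under submaximal activity, with PEP at its Km and ADP below Km. After an hour at room temperature, ATP was read by luciferase luminescence.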

The target of assay [14] is Alpha-galactosidase A (Homo sapiens) (UniProt P06280). The experiment in a line: Counterscreen for Glucocerebrosidase Inhibitors: qHTS Assay for Human alpha-Galactosidase at pH 4.5 (AID 992). Also: 0% is about no effect. Put shortly:
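Each compound is preincubated briefly with 2 nM enzyme before substrate addition (80 uM); plates then sit 20 min at ambient temperature, are quenched with 1M NaOH/1M glycine, and read fluorometrically.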
For orientation: Counterscreens check selectivity or assay interference.

Assay [15] addresses alpha-glucosidase (Oryza sativa, rice) (UniProt Q653V4). The assay can be described thus: Counterscreen for Glucocerebrosidase Inhibitors: qHTS Assay for Rice alpha-Glucosidase at pH 5.0 (AID 997).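 Also: 0% = full activity with enzyme and -100% = basal without enzyme.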 Put shortly:
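Endpoint fluorogenic assay at pH 5.0: compounds (0.7 nM to 77 uM) titrated against 4 nM rice enzyme and 400 uM 4-MU-alpha-glucoside for 20 min at room temperature; NaOH/glycine stop, read ex 365/em 440 nm, Hill-fitted AC50.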

In assay [16] the target is Cytochrome P450 2C9 (Homo sapiens) (UniProt P11712). The experiment in a line: qHTS Assay for Inhibitors and Substrates of Cytochrome P450 2C9 (AID 883). Also: nearly all actives have a fitted effect of over 60% in size. Also: potency is read from the fitted curve at half-maximal effect. A digest of the protocol: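 Inhibition of CYP2C9 is scored as loss of luminescence, with 57uM sulphaphenazole defining 100% inhibition. Substrate Luciferin-H is used at 100uM, equal to its KM; enzyme at 10nM in 25mM KPO4, 60 min at 37C with NADPH regeneration.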
Cytochrome P450 2C9 (Homo sapiens), sequence (P11712 whole entry, looked up): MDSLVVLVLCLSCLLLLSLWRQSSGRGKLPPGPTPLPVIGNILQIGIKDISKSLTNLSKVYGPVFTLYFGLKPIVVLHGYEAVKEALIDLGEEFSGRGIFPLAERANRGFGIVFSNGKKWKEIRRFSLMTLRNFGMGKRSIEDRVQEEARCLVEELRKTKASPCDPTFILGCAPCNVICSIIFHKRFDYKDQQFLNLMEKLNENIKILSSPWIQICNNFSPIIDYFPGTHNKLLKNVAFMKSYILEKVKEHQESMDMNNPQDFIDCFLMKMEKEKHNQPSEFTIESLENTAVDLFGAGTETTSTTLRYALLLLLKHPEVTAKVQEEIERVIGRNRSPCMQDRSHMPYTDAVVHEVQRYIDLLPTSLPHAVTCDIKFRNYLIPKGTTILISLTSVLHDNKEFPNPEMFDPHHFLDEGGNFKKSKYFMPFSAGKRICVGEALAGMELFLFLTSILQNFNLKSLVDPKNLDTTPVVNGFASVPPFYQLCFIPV

Assay [17] addresses Cytochrome P450 2C19 (Homo sapiens) (UniProt P33261). The experiment in a line: qHTS Assay for Inhibitors and Substrates of Cytochrome P450 2C19 (AID 899). Also: % is scaled to controls: 0 for no effect and ±100 for the full control effect; nearly all actives have a fitted effect of over 60% in size. Put shortly:
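5nM enzyme + 10uM Luciferin-H EGE (=KM), 50mM KPO4; cpd pin-transferred, 10 min 37C; NADPH regen, 60 min 37C; stopped w/ luciferin detection reagent, 20 min; luminescence. Normalized to 57uM ketoconazole (AC100).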

The nature of assay [18]: qHTS Assay for Identification of Small Molecule Agonists for Hypoxia Response Element Signaling Pathway (AID 914; active = well fitted activation curve with a large enough effect in the signal ratio, with a control signal flat, not every such curve was filed as active; the % refers to the signal ratio; also: % of control where 0% means no effect). The following applies: ME-180 (cervical carcinoma) HRE-bla reporter, beta-lactamase ratio, CoCl2, 17 h; activation: hits give high values. Put shortly:
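A beta-lactamase reporter under hypoxia response element control in ME-180 cells served as the system. Compound titrations plus EC50 CoCl2 ran 17 h at 37 degrees Celsius; AC50 values were fitted from %Activity.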

Assay [19] has as its target Cytochrome P450 3A4 (Homo sapiens) (UniProt P08684). The assay can be described thus: qHTS Assay for Activators of Cytochrome P450 3A4 (AID 885). Also: nearly all actives have a fitted effect of over 65% in size. A digest of the protocol:
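Using 20nM recombinant human CYP3A4 in potassium phosphate (200mM), substrate Luciferin-PPXE at 25uM, luminescent luciferin detection followed a 60-min RT NADPH reaction; data scaled to 57 uM ketoconazole.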

3',5'-cyclic-AMP phosphodiesterase 4B (Homo sapiens), sequence (Q07343 whole entry, looked up): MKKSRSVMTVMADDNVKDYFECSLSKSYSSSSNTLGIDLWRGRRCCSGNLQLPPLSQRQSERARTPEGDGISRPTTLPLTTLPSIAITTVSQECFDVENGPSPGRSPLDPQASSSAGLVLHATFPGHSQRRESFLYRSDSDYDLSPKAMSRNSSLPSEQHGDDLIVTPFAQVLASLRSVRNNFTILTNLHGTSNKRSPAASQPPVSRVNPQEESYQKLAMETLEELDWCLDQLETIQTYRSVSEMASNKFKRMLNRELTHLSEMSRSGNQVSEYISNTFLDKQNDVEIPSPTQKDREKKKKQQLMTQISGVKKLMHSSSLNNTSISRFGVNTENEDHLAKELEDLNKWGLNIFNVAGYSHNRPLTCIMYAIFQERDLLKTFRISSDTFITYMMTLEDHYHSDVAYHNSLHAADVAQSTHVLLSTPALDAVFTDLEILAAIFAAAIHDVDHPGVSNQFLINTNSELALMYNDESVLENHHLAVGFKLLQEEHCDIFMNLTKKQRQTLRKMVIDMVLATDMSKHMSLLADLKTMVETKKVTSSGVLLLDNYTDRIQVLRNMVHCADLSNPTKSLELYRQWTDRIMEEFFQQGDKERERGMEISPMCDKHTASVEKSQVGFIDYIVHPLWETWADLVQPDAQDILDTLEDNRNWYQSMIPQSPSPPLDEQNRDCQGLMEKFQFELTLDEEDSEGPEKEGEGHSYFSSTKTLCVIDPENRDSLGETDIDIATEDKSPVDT
Alpha-galactosidase A (Homo sapiens), sequence (P06280 whole entry, looked up): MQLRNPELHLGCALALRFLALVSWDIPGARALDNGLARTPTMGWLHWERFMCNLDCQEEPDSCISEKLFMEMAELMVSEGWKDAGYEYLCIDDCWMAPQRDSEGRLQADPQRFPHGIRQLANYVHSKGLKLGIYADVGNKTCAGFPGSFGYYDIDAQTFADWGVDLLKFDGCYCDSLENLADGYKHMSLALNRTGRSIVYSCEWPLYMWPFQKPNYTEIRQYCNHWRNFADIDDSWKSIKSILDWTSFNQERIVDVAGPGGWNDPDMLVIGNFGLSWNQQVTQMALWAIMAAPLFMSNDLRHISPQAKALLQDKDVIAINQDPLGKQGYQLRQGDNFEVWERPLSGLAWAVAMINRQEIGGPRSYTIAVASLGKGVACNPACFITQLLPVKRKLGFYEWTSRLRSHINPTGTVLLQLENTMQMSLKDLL
Pyruvate kinase PKM (Homo sapiens), sequence (P14618 whole entry, looked up): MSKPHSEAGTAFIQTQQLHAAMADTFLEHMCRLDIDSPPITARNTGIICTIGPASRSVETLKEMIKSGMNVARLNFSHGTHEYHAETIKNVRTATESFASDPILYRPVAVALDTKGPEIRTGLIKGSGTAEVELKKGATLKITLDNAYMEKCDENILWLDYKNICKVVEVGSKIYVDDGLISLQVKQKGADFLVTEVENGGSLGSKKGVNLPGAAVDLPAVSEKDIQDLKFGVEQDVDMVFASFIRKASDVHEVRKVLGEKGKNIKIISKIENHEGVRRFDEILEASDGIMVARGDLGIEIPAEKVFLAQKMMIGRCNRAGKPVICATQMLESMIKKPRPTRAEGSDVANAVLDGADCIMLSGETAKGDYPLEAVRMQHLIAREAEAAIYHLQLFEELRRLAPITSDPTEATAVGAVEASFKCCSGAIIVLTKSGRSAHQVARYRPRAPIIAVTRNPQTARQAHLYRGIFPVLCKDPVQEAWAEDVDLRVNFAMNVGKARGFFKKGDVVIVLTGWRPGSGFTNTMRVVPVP
Muscarinic acetylcholine receptor M1 (Rattus norvegicus), sequence (P08482 whole entry, looked up): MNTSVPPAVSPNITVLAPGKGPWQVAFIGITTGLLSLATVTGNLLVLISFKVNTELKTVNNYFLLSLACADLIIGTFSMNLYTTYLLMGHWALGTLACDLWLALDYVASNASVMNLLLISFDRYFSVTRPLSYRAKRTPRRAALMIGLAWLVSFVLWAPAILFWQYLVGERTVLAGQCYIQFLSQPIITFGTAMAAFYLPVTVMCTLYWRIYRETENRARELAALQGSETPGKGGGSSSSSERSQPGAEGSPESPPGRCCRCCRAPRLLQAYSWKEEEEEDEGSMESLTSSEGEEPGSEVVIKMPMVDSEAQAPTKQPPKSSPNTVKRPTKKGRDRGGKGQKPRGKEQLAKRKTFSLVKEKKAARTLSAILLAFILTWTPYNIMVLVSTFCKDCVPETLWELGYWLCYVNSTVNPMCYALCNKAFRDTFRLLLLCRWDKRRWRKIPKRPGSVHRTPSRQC
Cytochrome P450 1A2 (Homo sapiens), sequence (P05177 whole entry, looked up): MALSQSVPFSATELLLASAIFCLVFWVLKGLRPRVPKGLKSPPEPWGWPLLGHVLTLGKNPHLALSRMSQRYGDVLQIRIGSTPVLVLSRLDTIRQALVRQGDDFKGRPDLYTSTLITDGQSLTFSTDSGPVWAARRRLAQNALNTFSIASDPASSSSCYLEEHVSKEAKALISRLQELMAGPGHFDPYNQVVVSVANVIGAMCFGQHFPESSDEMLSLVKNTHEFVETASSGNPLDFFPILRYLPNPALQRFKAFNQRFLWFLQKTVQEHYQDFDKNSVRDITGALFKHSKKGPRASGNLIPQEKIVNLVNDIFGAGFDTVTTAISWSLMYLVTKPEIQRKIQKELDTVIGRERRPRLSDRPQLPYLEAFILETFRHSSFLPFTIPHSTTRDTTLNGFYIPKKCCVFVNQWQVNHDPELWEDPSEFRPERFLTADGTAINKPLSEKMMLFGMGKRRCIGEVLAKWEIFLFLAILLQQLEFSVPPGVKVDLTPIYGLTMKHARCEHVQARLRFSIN
Pyruvate kinase (Leishmania mexicana), sequence (Q27686 2-499 E452W): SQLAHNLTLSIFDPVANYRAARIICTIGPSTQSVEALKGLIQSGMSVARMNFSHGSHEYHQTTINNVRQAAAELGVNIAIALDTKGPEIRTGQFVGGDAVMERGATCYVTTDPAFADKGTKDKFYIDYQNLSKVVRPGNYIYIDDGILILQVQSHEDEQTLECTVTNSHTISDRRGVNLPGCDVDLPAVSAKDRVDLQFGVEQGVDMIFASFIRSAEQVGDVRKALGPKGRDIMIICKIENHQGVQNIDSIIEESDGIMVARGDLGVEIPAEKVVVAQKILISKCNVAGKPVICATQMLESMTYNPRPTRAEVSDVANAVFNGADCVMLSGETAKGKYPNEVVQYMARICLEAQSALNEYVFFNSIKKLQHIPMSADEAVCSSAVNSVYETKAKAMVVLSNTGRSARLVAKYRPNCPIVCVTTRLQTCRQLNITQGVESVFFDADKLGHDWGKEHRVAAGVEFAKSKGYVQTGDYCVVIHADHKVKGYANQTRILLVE
Guanine nucleotide-binding protein G(i) subunit alpha-1 (Homo sapiens), sequence (P63096 whole entry, looked up): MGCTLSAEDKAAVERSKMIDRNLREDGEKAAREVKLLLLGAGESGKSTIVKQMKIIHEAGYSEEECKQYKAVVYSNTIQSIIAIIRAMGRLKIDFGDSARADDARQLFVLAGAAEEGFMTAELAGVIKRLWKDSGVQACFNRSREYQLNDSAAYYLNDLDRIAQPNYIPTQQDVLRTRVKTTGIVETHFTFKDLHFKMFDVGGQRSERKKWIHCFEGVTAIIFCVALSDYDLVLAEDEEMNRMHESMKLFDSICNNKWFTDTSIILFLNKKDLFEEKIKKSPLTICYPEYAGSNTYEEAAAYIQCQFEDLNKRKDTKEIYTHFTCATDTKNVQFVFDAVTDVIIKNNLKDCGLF

For `CCCCCCCCCCCCCCC/C=C\[C@H](O)[C@@H](NC(=O)CCCCCCCCCCCCC)OC` (tested in a mixture with another compound), the activity change, negative = inhibition in assay [1] was 15.5% [at 38 µM] (inactive); in assay [3] it was 13% [at 38 µM] (inactive). In addition, the Potency entry in [2], in assay [7], in [8], in [11] and in [15] was “inactive” throughout. Further, in assay [4], the activity, negative = inhibition was -20.2% [at 38 µM] (inactive). Moreover, the Potency in [5] and in [6] was > 46 µM (inactive) throughout. Moreover, the result in [9], in assay [10], in assay [12], in assay [13] and in assay [14] was inactive.
With `CC(C)N(Cc1ccccc1)S(=O)(=O)c1n[nH]c(C(C)(C)C)n1`, the activity change, negative = inhibition in [1] is -0.248% (inactive); in assay [3] it was 4.29% (inactive). The Potency entry in [2], in assay [7] and in assay [8] was “inactive” throughout. In assay [4], the activity, negative = inhibition is -2.12% (inactive). For the same compound, the Potency in [5] was > 46 µM (inactive); in [6] it was > 9.22 µM (inactive); in assay [16], 3.98 µM (active).
For the compound `O=C(O)CCC(=O)N1CCC[C@H]1C(=O)O`, the activity change, negative = inhibition was 14% [at 38 µM] (inactive) in assay [1] and 7.11% [at 38 µM] (inactive) in [3]. In addition, the Potency entry in [2], in assay [7], in assay [8], in assay [17], in assay [11] and in assay [15] was “inactive” each time. Moreover, the activity, negative = inhibition in assay [4] is -28.5% [at 38 µM] (inactive). The Potency in assay [5] and in [6] was > 46 µM (inactive) each time. Besides, the compound was called inactive in assay [9], in assay [10], in assay [12], in assay [13] and in assay [14].
With `CN1C[C@@H](O)[C@@H](O)[C@@H](O)[C@@H]1CO`, the activity change, negative = inhibition in assay [1] is 0.324% [at 38 µM] (inactive); in [3] it was 16.3% [at 38 µM] (inactive). For the same compound, the Potency result in [2], in assay [7], in [8], in assay [16] and in [17] was “inactive” each time. In assay [4], the activity, negative = inhibition was -5.85% [at 38 µM] (inactive). The Potency in [5] and in assay [6] was > 46 µM (inactive) each time. Moreover, the activation in [18] was 11.9% (inactive).
In the case of `CN1CCc2c(cc(O)c(O)c2Cl)[C@H](c2cccc(Cl)c2)C1`, the activity change, negative = inhibition was 26% [at 38 µM] (inactive) in [1] and -25.3% [at 38 µM] (inactive) in assay [3]. In addition, the Potency result in assay [2], in assay [7], in [8] and in assay [15] was “inactive” each time. Moreover, the activity, negative = inhibition in assay [4] was -20% [at 38 µM] (inactive). The Potency in assay [5] and in [6] was > 46 µM (inactive) each time. For the same compound, the compound was classed as inactive in assay [9], in assay [12], in [13] and in assay [14].
For the compound `N.N.N.N.N.N.N.N.N.N.N.N.N.N.O.O.[Ru].[Ru].[Ru]`, the activity change, negative = inhibition in [1] was 17.6% [at 38 µM] (inactive); in assay [3], -5.33% [at 38 µM] (inactive). Moreover, the Potency entry in assay [2], in assay [7], in assay [8], in assay [19], in [11] and in assay [15] was “inactive” throughout. In assay [4], the activity, negative = inhibition was -27% [at 38 µM] (inactive). In addition, the Potency in assay [5] and in assay [6] was > 46 µM (inactive) in each case. Also, the outcome in assay [9], in assay [10], in assay [13] and in assay [14] was inactive.
